Screening data from PubChem BioAssay.
UHRF1 binding – UHRF1 methylated DNA binding inhibitors, primary screen, counter-screen for MBD2 inhibitor project, biochemical, TR-FRET, human UHRF1, single concentration; E3 ubiquitin-protein ligase UHRF1 (Homo sapiens), Q96T88; UHRF1 binding to methylated oligo; inhibition, % at 4.4 µM; 370,000 compounds, 0.75% hits;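 further: UHRF1 SRA domain binding a hemimethylated CpG hairpin DNA probe; 0% = median of test compound wells and 100% = reference inhibitor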
MBD2 DNA inh – inhibitors of MBD2 binding to methylated DNA, primary screen, biochemical, TR-FRET, DNA-binding domain, human | Methyl-CpG-binding domain protein 2 (Homo sapiens), Q9UBB5 | MBD2 binding to methylated oligonucleotide | inhibition, % at 4.4 µM | 370,000 compounds, 0.31% hits | AID 686964, 2013; in the data active means inhibition above about 13%
Target sequence (Q9UBB5 whole entry, looked up, the tested form may be a part): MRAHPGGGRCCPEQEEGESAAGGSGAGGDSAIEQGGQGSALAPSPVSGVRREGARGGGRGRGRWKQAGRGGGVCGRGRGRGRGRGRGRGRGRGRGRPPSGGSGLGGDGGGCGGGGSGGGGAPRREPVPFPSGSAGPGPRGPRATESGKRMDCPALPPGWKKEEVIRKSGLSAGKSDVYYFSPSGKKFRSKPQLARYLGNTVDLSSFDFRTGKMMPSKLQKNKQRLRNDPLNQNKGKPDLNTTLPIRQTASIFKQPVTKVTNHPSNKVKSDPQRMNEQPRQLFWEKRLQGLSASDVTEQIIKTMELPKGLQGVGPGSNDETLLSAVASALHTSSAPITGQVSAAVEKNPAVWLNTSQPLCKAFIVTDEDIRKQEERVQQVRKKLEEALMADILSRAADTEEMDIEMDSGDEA
UBC13 polyUb – UBC13 polyubiquitin chain formation inhibitors, primary screen, biochemical, TR-FRET, uHTS | 330,000 compounds, 0.47% hits | inhibition, % at 20 µM | AID 485273, 2010 | Ubiquitin-conjugating enzyme E2 N (Homo sapiens), P61088; in the data active means inhibition above about 45%, passing the limit was not always enough; inconclusive means no clear call, values can overlap the other calls
Target sequence (P61088 whole entry, looked up): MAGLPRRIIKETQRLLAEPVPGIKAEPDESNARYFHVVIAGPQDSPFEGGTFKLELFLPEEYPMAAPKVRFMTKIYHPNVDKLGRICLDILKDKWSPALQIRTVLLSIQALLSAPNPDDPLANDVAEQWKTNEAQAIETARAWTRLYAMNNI
Neddylation inh – inhibitors of cullin neddylation, primary screen, biochemical, TR-FRET, uHTS, NAE and Ubc12; NEDD8-conjugating enzyme Ubc12 (Homo sapiens) + NEDD8-activating enzyme E1 regulatory …; calls only at 25 µM; 360,000 compounds, 0.58% hits; AID 651699, 2012; in the data active means inhibition above about 36%
UHRF1 DNA bind – UHRF1 methylated DNA binding inhibitors, counter-screen for MBD2 inhibitor project, biochemical, TR-FRET, human UHRF1 | shares compounds with MBD2 DNA inh | UHRF1 binding to methylated oligonucleotide | inhibition, % at 4.4 µM | 1,000 compounds, 25% hits | AID 720530, 2013;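 further: UHRF1 SRA domain binding a labeled hemimethylated CpG hairpin DNA; 0% = vehicle only and 100% = reference inhibitor with vehicle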
MBD2 confirm – inhibitors of MBD2 binding to methylated DNA, confirmation, biochemical, TR-FRET, DNA-binding domain, human; shares compounds with MBD2 DNA inh; TR-FRET MBD2-DBD binding to methylated oligonucleotide; inhibition, % at 4.4 µM; 1,000 compounds, 26% hits; in the data active means inhibition above about 14%
Active calls of the source: *. Rows were chosen to be rich in hits. Some 1.8% of all compounds tested hit in one or more screens of this group. Unless noted, no stated cut-off is given here; in the data, active means inhibition above about 21%; inactive means the rest.

For COc1ccccc1Cc1c(C2CCCCC2)nc2ccc(C)cn12 the results were UHRF1 binding 14, MBD2 DNA inh 2 and Neddylation inh inactive.
`CC(C)N(C(=O)NC(=O)Nc1ccccn1)S(C)(=O)=O` gave UHRF1 binding -3, MBD2 DNA inh -4, UBC13 polyUb 8 and Neddylation inh inactive.
CCNC(=O)c1ccccc1NC(=O)c1cccc(S(=O)(=O)N2CCOCC2)c1 was read as UHRF1 binding 0, MBD2 DNA inh -5, UBC13 polyUb -16 and Neddylation inh inactive.
Screening CC(C)CNc1ccc2c(c1)OC[C@H](C)NS2(=O)=O returned UHRF1 binding 21*, MBD2 DNA inh 13*, UHRF1 DNA bind 11 and MBD2 confirm 4.
C[C@@H]1[C@@H](O)C[C@@]2(C[C@H](O)c3ccccc3O2)O[C@H]1c1ccccc1 was read as UHRF1 binding 0 and MBD2 DNA inh -2.
Screening O=c1oc2c(-c3ccc([N+](=O)[O-])cc3)cc(O)cc2s1 returned UHRF1 binding 30*, MBD2 DNA inh 21*, UBC13 polyUb -10, Neddylation inh inactive, UHRF1 DNA bind 10 and MBD2 confirm 7.
`Cn1c(=O)n(Cc2ccc(F)cc2)c(=O)c2c1nc1n2CCN1Cc1ccco1` gave UHRF1 binding 0, MBD2 DNA inh -2, UBC13 polyUb 10 and Neddylation inh inactive.
`COC(=O)COc1cc(Cl)c(C=O)cc1OC` gave UHRF1 binding -1, MBD2 DNA inh 0, UBC13 polyUb -8 and Neddylation inh inactive.
COC(=O)c1ccc(Oc2ccc3nnc(C)n3n2)cc1 was read as UHRF1 binding 8, MBD2 DNA inh 13*, UBC13 polyUb -12, Neddylation inh inactive, UHRF1 DNA bind -1 and MBD2 confirm 3.
Cc1oc2c(c(C)cc3oc(=O)c(CC(=O)NCCCO)c(C)c32)c1C was read as UHRF1 binding -5, MBD2 DNA inh 3, UBC13 polyUb 5 and Neddylation inh inactive.
Screening O=C(CCCN1C(=O)/C(=C\c2ccco2)SC1=S)Nc1ccc(O)cc1C(=O)O returned UHRF1 binding 93*, MBD2 DNA inh 27*, UBC13 polyUb -17, Neddylation inh inactive, UHRF1 DNA bind 45* and MBD2 confirm 16*.
For CC(C)CNC(=O)COC(=O)c1c2c(nc3ccccc13)/C(=C\c1cccs1)CC2 the results were UHRF1 binding -2 and MBD2 DNA inh 5.
Screening CN(CC(=O)Nc1ccc(N2CCOCC2)cc1)C(=O)CCNC(=O)c1ccccc1Cl returned UHRF1 binding 5, MBD2 DNA inh 14*, UBC13 polyUb -5, Neddylation inh inactive, UHRF1 DNA bind 10 and MBD2 confirm 2.
Cc1ccccc1NC(=O)N1CCC(NC(=O)C2CCCCC2)CC1 was read as UHRF1 binding 19, MBD2 DNA inh 14*, UBC13 polyUb 2, Neddylation inh inactive, UHRF1 DNA bind 6 and MBD2 confirm 5.
O=C(NCCc1cn2ccccc2n1)c1cc(COc2ccc3ncccc3c2)on1 was read as UHRF1 binding 3, MBD2 DNA inh 6, UBC13 polyUb 12 and Neddylation inh inactive.
Screening CCCNC(=O)c1ccc2c(=O)n3c(-c4ccc(C)cc4)csc3nc2c1 returned UHRF1 binding 16, MBD2 DNA inh 15*, UBC13 polyUb -9, Neddylation inh inactive, UHRF1 DNA bind 0 and MBD2 confirm 7.
For O=C(NCc1ccc(Cl)cc1)C1CCCN(c2cnccn2)C1 (centres undefined) the results were UHRF1 binding -1, MBD2 DNA inh -6, UBC13 polyUb 1 and Neddylation inh inactive.
Screening C=CCC1(Cl)C(=O)C(Cl)=C(N2CCOCC2)C1(OC)OC (centres undefined) returned UHRF1 binding 1, MBD2 DNA inh 0, UBC13 polyUb -21 and Neddylation inh inactive.
For OC(CN1CCN(c2cccc(Cl)c2)CC1)c1ccccc1 (centres undefined) the results were UHRF1 binding 5, MBD2 DNA inh 5, UBC13 polyUb 8 and Neddylation inh inactive.
Screening Cc1[nH]n(-c2ccccc2)c(=O)c1C(c1ccc(C(=O)O)cc1)c1c(C)[nH]n(-c2ccccc2)c1=O returned UHRF1 binding 20, MBD2 DNA inh 20*, UBC13 polyUb -23, Neddylation inh inactive, UHRF1 DNA bind 11 and MBD2 confirm 2.
For O=C(c1ccc(F)cc1)N(Cc1cccs1)C1CCS(=O)(=O)C1 (centres undefined) the results were UHRF1 binding -2, MBD2 DNA inh -2, UBC13 polyUb 0 and Neddylation inh inactive.
`Cc1c(Cl)cnc(NC(=O)CSc2nnc3ccccn23)c1Cl` gave UHRF1 binding -1, MBD2 DNA inh 1 and Neddylation inh inactive.
Screening COc1cc2c(cc1Cl)/C(=C\CCN(C)C)c1ccccc1S2 returned UHRF1 binding 0, MBD2 DNA inh 3, UBC13 polyUb 25 and Neddylation inh inactive.
O=C(O)C1=CCC=CC1C(=O)O (centres undefined) was read as UHRF1 binding 39*, MBD2 DNA inh 17*, Neddylation inh inactive, UHRF1 DNA bind 52* and MBD2 confirm 20*.
Screening COc1cc(NC(=O)C2CCCO2)c(OC)cc1NC(=O)c1ccccc1 (centres undefined) returned UHRF1 binding -2, MBD2 DNA inh 19*, UBC13 polyUb -3, Neddylation inh inactive, UHRF1 DNA bind 6 and MBD2 confirm 1.
`CCC1=NN2C(=N)/C(=C\c3ccc(SCc4ccco4)o3)C(=O)N=C2S1` gave UHRF1 binding 56*, MBD2 DNA inh 20*, UBC13 polyUb -24, Neddylation inh inactive, UHRF1 DNA bind 20 and MBD2 confirm 4.
Screening COc1ccc(OCc2nn3c(-c4ccccn4)nnc3s2)cc1 returned UHRF1 binding 0, MBD2 DNA inh 22*, UBC13 polyUb -10, Neddylation inh inactive, UHRF1 DNA bind 5 and MBD2 confirm 3.
Screening CCOC(=O)c1c(NC(=O)c2ccc(S(=O)(=O)N3CCOCC3)cc2)sc2c1CCN(C(C)C)C2 returned UHRF1 binding 25*, MBD2 DNA inh 20*, UBC13 polyUb 10, Neddylation inh inactive, UHRF1 DNA bind 34* and MBD2 confirm 27*.
COc1cc2c(cc1OC)CC(C(=O)NCc1ccccc1)NC2 (centres undefined) was read as UHRF1 binding 0, MBD2 DNA inh 17*, UBC13 polyUb 6, Neddylation inh inactive, UHRF1 DNA bind 9 and MBD2 confirm 3.
